# Screening results deposited in PubChem BioAssay by National Center for Advancing Translational Sciences (NCATS).
# Pf growth 48h = P. falciparum growth inhibition at 48 hours (one generation). hit rate 5.9% among 310,000. Potency, µM (doses to about 28.7 µM), for inactives: at the highest dose activity change, negative = inhibition, actives largely listed as inhibitors. P. falciparum luciferase growth in erythrocytes, 48 h; also: potency is read from the fitted curve at half-maximal effect
#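 Cell-based growth assay: transgenic P. falciparum expressing firefly luciferase, cultured in red cells within RPMI 1640 containing 0.5% w/v Albumax, 24 mM bicarbonate and gentamycin. A drop in luciferase activity indicates inhibition.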
# HCMV inh = inhibitors of human cytomegalovirus; HFF cells, HCMV-luciferase reporter, 72 h; active compounds read low; activity change, negative = inhibition, % at 57.5 µM; hit rate 4.5% among 410,000; AID 1259415; in the data active = activity change below about -60%; inconclusive = no clear call, values can overlap the other calls; inactive = above about -39%
#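 After 16 h attachment at 37C, HFF cells received test compound and HCMV-luciferase (1 PFU/cell); reporter luminescence read 72 h later, data normalized against buffer-only and known inhibitor Salinomycin.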
# HCV inhibitor = blocks hepatitis C virus | Huh7.5.1 HCVcc-Cre infection, luciferase reporter, 44 h | Potency, µM (titrated, usually from 41.8 µM), without a hit: at the highest dose activity change, negative = inhibition, hits mostly inhibitors | hit rate 3.4% among 340,000 | AID 651820; also: potency is read from the fitted curve at half-maximal effect
#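 Infectious HCVcc-Cre (~0.5 moi) was added to cells just after compound, with cells seeded 4 h earlier at 1,000 per well. Luciferase activity after 44 h culture reported infection; substrate was incubated 15 min at room temperature before reading.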
# Pf growth 96h = inhibits malaria parasite growth, 96 h. hit rate 6.9% among 320,000. P. falciparum luciferase reporter growth, 96 h. Potency, µM (doses to about 28.7 µM), for inactives: at the top dose activity change, negative = inhibition, actives largely listed as inhibitors; also: potency is read from the fitted curve at half-maximal effect
#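 Infected RBCs, 2% Hct / 0.05% parasitemia final; luciferase-reporter P. falciparum; cpd 96 h, 37 C, 5% CO2; luciferase detection reagent; luminescence.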
# * = called active by the depositor; u = inconclusive; x = not tested or not shown; [ ] = remark or other dose. Rows were chosen to be rich in hits. Some 13% of all compounds tested hit in one or more screens of this group. Unless noted, calls follow the shape of the dose curve; as a rule, active = well fitted inhibition curve with a large enough effect; inconclusive = small, poorly fitted or top-dose-only effect, or another doubt; inactive = no such curve, though single readings can be large or run the other way. % is scaled to controls: 0 for no effect and ±100 for the full control effect.
SMILES,Pf growth 48h,HCMV inh,HCV inhibitor,Pf growth 96h
COc1ccc2nc(Sc3c([N+](=O)[O-])nc(C)n3Cc3ccccc3)[nH]c2c1,22.5%,28.3,u,u
Fc1ccc(-c2csc3ncnc(N4CCN(Cc5ccccc5)CC4)c23)cc1,u,u,-14.6%,9.28µM*
COc1ccc(CNC(=O)C2CCN(Cc3nc(-c4ccc(OC)c(OC)c4)oc3C)CC2)cc1,x,16.3,x,x
Cc1ccc2ncc(C(=O)c3ccc(C)c(C)c3)c(S(=O)(=O)c3ccc(F)cc3)c2c1,x,-73.7*,x,x
CCS(=O)(=O)CCSc1nc(-c2ccc(Br)cc2)cc(-c2ccccc2)c1C#N,x,16.1,x,x
Cc1ccc(Cl)cc1NC(=O)N1CCC(CN2CCc3ccccc3C2)CC1,x,81.0,x,x
COc1cc(CCCN2C(N)=NC[C@H]2Cc2ccc(O)cc2)cc(OC)c1OC,8.28µM*,-18.2,4.2%,2.33µM*
CCOc1ccccc1C(=O)N[C@H](C(=O)OCc1csc(CC(=O)Nc2ccc(C)cc2)n1)C(C)C,x,20.9,11.2µM*,x
CCc1ccc(CNCc2c(C(=O)O)n(Cc3ccc(C)cc3)c3cc(C)ccc23)cc1,x,-93.8*,x,x
N#Cc1nc(-c2cccs2)oc1NCc1ccc(Cl)cc1,u,-33.0,10µM*,1.4%
O=C(Cc1ccccc1)NCC1COc2ccccc2O1 (centres undefined),x,53.8,18.4%,x
CCn1ccc(C(=O)Nc2sc3c(c2C(=O)OC)CCC3)n1,u,u,u,11.7µM*
COc1ccc2nc(N/C(N)=N/C(=S)Nc3ccc(C)c(C)c3)nc(C)c2c1,2.5%,x,3.98µM*,u
COc1ccc(-n2c(C)cc(/C=C(\C#N)C(=O)NCc3ccco3)c2C)cc1,4.65µM*,3.7,u,u
COc1ccccc1CNc1ncnc2cc(OC)c(OC)cc12,u,-3.4,u,u
COc1ccc(CNC(=O)C2CCN(S(=O)(=O)c3cccc4nonc34)CC2)cc1OC,x,-3.3,x,x
Cn1c(-c2csc(-c3cccc(C(F)(F)F)c3)n2)n[nH]c1=S,u,-83.9*,8.5%,0.0%
COc1ccc(CNCC(O)(c2ccc(F)cc2)c2ccc(F)cc2)cc1OC,4.15µM*,u,u,2.94µM*
O=C(NCc1nnc2c3ccccc3c(-c3ccccc3)nn12)c1ccccc1Cl,0.0%,-20.3,5.9%,0.0%
O=C1/C(=C\c2ccc3c(c2)OCO3)CCC/C1=C/c1ccc2c(c1)OCO2,3.3%,-89.2*,-5.2%,0.0%
Oc1c(C(c2ccccc2)N2CCN(c3cccc(Cl)c3)CC2)sc2nc(-c3ccco3)nn12 (centres undefined),x,64.5,x,x
O=c1oc2ccccc2nc1/C=C(\O)c1ccc(Br)cc1,1.85µM*,x,5.2%,u
COC(=O)[C@]12CCCCC=C1N(CCc1ccc(OC)c(OC)c1)C(=O)[C@H](CC(=O)N1CCOCC1)C2,x,-1.4,x,x
CCOC(=O)c1c(C)n(-c2ccc(C)cc2)c2c(CC(C)=O)c(Br)c(OC)c(O)c12,x,23.2,-4.3%,-4.6%
CC(C)OP(C)(=O)CN1CCN(CP(C)(=O)OC(C)C)CC1 (centres undefined),7.8%,-29.0,-1.4%,0.522µM*
SMILES,Pf growth 48h,HCMV inh,HCV inhibitor,Pf growth 96h
CCOc1cc2[nH]c(=S)n(CCCOC)c(=O)c2cc1OCC,-7.9%,-0.7,u,6.57µM*
COc1ccc(C2c3c(oc4ccc(Cl)cc4c3=O)C(=O)N2CCCN(C)C)cc1OC (centres undefined),x,-17.1,x,x
CC(=O)O[C@@H]1[C@@H](O)[C@@H](O)[C@H](Oc2c(-c3ccc(O)cc3)oc3c(CC=C(C)C)c(O)cc(O)c3c2=O)O[C@H]1C,x,x,-29.9%,x
Cc1cccc(N2CCN(C(=O)c3ccc(Cl)c(S(=O)(=O)NCc4ccco4)c3)CC2)c1C,x,-1.8,10µM*,u
COc1ccc(Br)cc1/C=N/NC(=O)c1ccc(OC)c(OC)c1,4.15µM*,0.0,u,-3.9%
CCOC(=O)c1c(NC(=O)CS(=O)(=O)c2cn(CC)c3ccccc23)sc2c1CCCCC2,0.0%,-71.5*,u,u
COc1ccc(NC(=S)N(CCCN2CCCCC2)Cc2cccs2)cc1,u,u,-16.8%,11.7µM*
CCc1nc(SCC(=O)N2CC(=O)Nc3ccccc32)c2c(C)c(C)sc2n1,u,34.2,-16.3%,-144.8%
COc1ccc(N2CCN(C(=O)c3cc4c(s3)-c3ccccc3OC4)CC2)cc1,6.8%,u,14.3%,237.2%
Cc1cn2c(nc1=O)OC1C(O)C(COC(=O)c3ccccc3)OC12 (centres undefined),5.0%,-2.4,-1.6%,20.8%
Cc1ccsc1CN(C(=O)c1ccc(Br)cc1)C1CCS(=O)(=O)C1 (centres undefined),x,-7.1,x,x
CCC(C)(C)n1nnnc1C(c1ccc2ncccc2c1)N1CCN(c2ccc(O)cc2)CC1 (centres undefined),u,-4.5,14.7%,u
CN1C(=O)CSc2ccc(NC(=O)NCc3ccc(F)cc3)cc21,u,u,-26.1%,u
Cc1nc([N+](=O)[O-])c(Sc2nc3ccccc3[nH]2)n1Cc1ccccc1,u,88.4,u,4.15µM*
O=C(Nc1ccccc1)NC1CC2CCC(C1)N2 (centres undefined),2.4%,13.3,3.4%,32.9%
CCOC(=O)N1CCC(NC(=O)c2ccc3c(c2)ncn3C2CCCC2)CC1,u,-68.1*,-1.1%,119.6%
Cc1cccc(NC(=O)CSC2=Nc3ccccc3C3=NC(CC(=O)NCc4cccs4)C(=O)N23)c1 (centres undefined),x,7.9,x,x
Cc1nn(-c2ccc(N3CCCCC3)nn2)c(C)c1CCC(=O)NCc1ccc(Cl)cc1,x,-33.6,x,x
COc1cccc(NC(=O)CCNC(=O)Cn2cnc3ccccc3c2=O)c1,x,11.5,x,x
COc1ccc(-c2cc(C(=O)Nc3ccccc3O)c3ccccc3n2)cc1OC,u,-22.0,-9.8%,60.5%
COc1cccc(C(=O)N(Cc2cc3cc(C)ccc3[nH]c2=O)C(C)C)c1,7.38µM*,-31.7,u,3.7µM*
CC[C@]12c3[nH]c4ccc(Cl)cc4c3CCN1C(=O)[C@@H](CC(=O)NC(C)(C)C)C[C@@H]2C(=O)N1CCN(C(=O)c2ccco2)CC1,x,-14.3,16.1%,x
CON=C(C(=O)NC1C(=O)N2C(C(=O)O)=C(CSc3nc(=O)c(=O)[nH]n3C)CSC12)c1csc(N)n1 (centres undefined),x,-5.8,u,x
CCn1cc(C(=O)N2CCN(c3ccccc3)CC2)c(=O)c2cc(S(=O)(=O)N3CCCC3)ccc21,x,-8.4,x,x
COc1ccc(NC(=O)CC2NCCNC2=O)c(OC)c1 (centres undefined),x,1.8,x,x
N#Cc1ccc(CSc2nnc3[nH]c(=O)cc(N)n23)cc1,4.15µM*,-34.1,24.5%,-37.6%
CCN(CC(O)CON=C1c2ccccc2-c2ccccc21)S(=O)(=O)c1ccc(C)cc1 (centres undefined),u,-38.9,u,2.33µM*
COc1cc2c(ccc3cc(OC)c(OC)c(O)c32)cc1O,u,-104.8*,u,3.9%
CNc1nc(NCc2ccccc2)c2ccccc2n1,1.17µM*,28.2,11.2µM*,u
CC1=NN(c2ccccc2)C(=O)/C1=C\c1ccc(Oc2ccc([N+](=O)[O-])cc2[N+](=O)[O-])cc1,0.0%,50.4,-25.2%,23.7%
